In the library only some 22% were active in any assay of this set; here they are far more common.
CYP2C9 activ – human CYP2C9 activators, primary screen, biochemical, luminescence; recombinant CYP2C9, luciferin-H conversion; active compounds read high; factor 1 = untreated enzyme, 0 = blocked; AID 1024, 2008; activation factor at 5 µM; hit rate 1.4% among 96,000;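 active = activation factor of 2 or more for CYP2C9 at a 5 µM dose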;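 also: 0 = sulfaphenazole-blocked wells and 1 = vehicle-only wells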
Target sequence (P11712 whole entry, looked up): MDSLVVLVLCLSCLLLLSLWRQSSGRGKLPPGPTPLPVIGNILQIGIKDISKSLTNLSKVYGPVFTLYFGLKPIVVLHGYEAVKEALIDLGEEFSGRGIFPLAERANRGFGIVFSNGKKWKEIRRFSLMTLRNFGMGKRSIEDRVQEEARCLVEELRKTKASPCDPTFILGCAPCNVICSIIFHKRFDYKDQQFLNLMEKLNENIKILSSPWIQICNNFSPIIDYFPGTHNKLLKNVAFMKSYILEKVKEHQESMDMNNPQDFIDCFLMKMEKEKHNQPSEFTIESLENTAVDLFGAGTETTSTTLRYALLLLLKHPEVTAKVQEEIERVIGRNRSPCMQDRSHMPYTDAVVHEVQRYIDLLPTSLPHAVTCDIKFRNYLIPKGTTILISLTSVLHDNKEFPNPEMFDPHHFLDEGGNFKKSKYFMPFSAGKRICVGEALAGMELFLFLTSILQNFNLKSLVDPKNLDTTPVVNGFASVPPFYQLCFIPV
CYP2C19 inhib – blockers of cytochrome P450 2C19 activity – biochemical, luminescence, ADME assay, primary screen | inhibition, % at 5 µM | hit rate 21% among 96,000 | AID 778, 2007 | P33261 | CYP2C19 Supersomes, luciferin-H EGE luminescence, 30 min;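 active = CYP2C19 inhibition above a set limit at 5 µM in the primary screen, cut at about 50% in these data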;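 also: plate controls were negative control wells for no effect and 2.5 mM tranylcypromine positive control for full effect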
Measles CPE – compounds protecting cells from measles virus cytopathic effect, primary screen, measles RdRp inhibitor project, single point, MLSMR library, absorbance; Measles virus-infected cells, CPE protection; protection (pct of control), % at 4 µM; hit rate 1.5% among 140,000; in the data active = protection mostly above about 24%, no sharp cut-off; inactive = mostly below about 26%
CYP2C9 inh – blockers of cytochrome P450 2C9 activity – biochemical, luminescence, ADME assay, primary screen | AID 777, 2007 | hit rate 20% among 96,000 | P11712 | CYP2C9 Supersomes, luciferin-H conversion | inhibition, % at 5 µM;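 active = blocking of liver enzyme CYP2C9 beyond about 50% at 5 µM, limit read from the data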
CYP2C19 act – human CYP2C19 activators, primary screen, biochemical, luminescence; Cytochrome P450 2C19 (Homo sapiens), P33261; recombinant CYP2C19, luciferin-H EGE luminescence; active compounds read high; 0 = fully inhibited enzyme, 1 = untreated enzyme; activation factor at 5 µM; 96,000 tested, under 10 active; AID 1025, 2008;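 active = activation factor of at least 2 at 5 µM in the primary screen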;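 also: 0 = wells with 2.5 mM tranylcypromine and 1 = vehicle-only wells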
Numbers without * were called inactive; . = no result given.

SMILES	CYP2C9 activ	CYP2C19 inhib	Measles CPE	CYP2C9 inh	CYP2C19 act
O=C(O)CSc1ncnc2c1oc1ccccc12	0.9	0.7	27.3*	6.1	1
CCCCCCC(=O)N(O)C1CC(=O)N(c2ccc(Br)cc2)C1=O (configuration not stated)	0.7	52.2*	5.4	31.7	0.5
COc1c(O)ccc(/C=C(\C#N)c2nc3ccccc3[nH]2)c1[N+](=O)[O-]	.	.	9.4	.	.
O=C1NCCN1Cc1ccc(F)cc1	1.1	14.4	35.9*	-5.8	0.9
COc1ccc(N2CCN(c3ncnc4c3[nH]c3ccccc34)CC2)cc1	1	-6.8	8.3	0.5	1.1
Brc1cccc(C2CC(c3ccccc3)n3nnnc3N2)c1 (configuration not stated)	0.2	77.6*	12.0	80.3*	0.2
CCCCNC(=O)c1onc(CSc2ccccc2)c1C(=O)O	0.4	18.8	5.6	56.9*	0.8
Cc1ccc(S(=O)(=O)Nc2ccccc2-c2ccccc2)cc1	0.5	57.5*	2.2	48.7	0.4
COC(=O)c1[nH]c2ccc(Cl)cc2c1NC(=O)CCN1CCN(C2CCCCC2)CC1	0.9	55.3*	5.2	9.0	0.4
O=C(CCCc1ccccc1)NCCN1CCOCC1	1	40.2	10.8	0.0	0.6
OC1C=CSc2nc3ccccc3n21 (configuration not stated)	1.4	-12.1	13.7	-41.5	1.1
CCOc1cc(-c2c(C#N)c(N)nc3c2CCCC3C)ccc1O (configuration not stated)	0.8	35.9	5.0	20.8	0.6
CC(=O)N(Cc1cc2cc(C)c(C)cc2n2nnnc12)CC1COCCO1 (configuration not stated)	1	24.6	.	4.4	0.8
CCc1ccccc1N(CC)C(=O)CCc1nc(-c2ccc(C)cc2)no1	0.5	27.1	7.1	54.7*	0.7
CN(C)CCCOC(=O)c1cc2ccccc2o1	1	1.7	5.2	4.6	1
CCOc1ccc(OCC)c(NC(=O)C2CCN(c3nn4c(=O)cc(C)nc4s3)CC2)c1	0.7	22.7	10.3	25.1	0.8
CCOC(=O)c1c(C)cc(=O)oc1C	1.2	-9.7	2.8	-15.2	1.1
COc1ccc(N(CC(=O)Nc2ccc3c(c2)OCO3)S(=O)(=O)c2ccc(F)cc2)cc1	.	.	16.1	.	.
Cc1ccc(NS(=O)(=O)c2ccc(NC(=O)[C@@H]3CCCC[C@@H]3C(=O)O)cc2)c(C)c1	0.8	13.2	11.7	18.3	0.9
Nc1c(S(=O)(=O)c2cccs2)c2nc3ccccc3nc2n1CCc1ccccc1	0.4	57.9*	.	58.5*	0.4
O=C(NNC1=C(C(=O)C(F)(F)F)CCC1)c1ccc(Cl)cc1	0.5	2.1	9.6	50.4*	1
CC1CCCCC1NC(=O)CN1CCN(Cc2ccccc2Cl)C1=O (configuration not stated)	.	.	2.4	.	.
O=C(CCCn1c(=O)c2sccc2n(Cc2ccc(F)cc2)c1=O)NCc1ccco1	0.3	79.9*	6.2	69.0*	0.2
O=c1cc(-c2ccccc2)c2ccc(O)c(CN3CCCCC3)c2o1	1.1	-3.7	2.9	-8.2	1
O=C(CN1CCCCC1)Nc1ccccc1NC(=O)CN1CCCCC1	1.1	-7.5	17.5	-9.0	1.1
SMILES	CYP2C9 activ	CYP2C19 inhib	Measles CPE	CYP2C9 inh	CYP2C19 act
CC(=O)CSc1nnc(NC(=O)CCc2ccccc2)s1	0.7	21.1	3.2	29.3	0.8
CCOC(=O)C(CCCOc1ccc(C(C)CC)cc1)C(=O)OCC (configuration not stated)	0.3	28.3	2.7	71.3*	0.7
COc1ccc(Br)cc1CNC(C)c1ccccc1 (configuration not stated)	.	.	17.3	.	.
N#Cc1nc(COc2ccc(F)cc2)oc1N1CCC(Cc2ccccc2)CC1	0.3	16.3	6.3	70.1*	0.8
Cc1ccc(NC(=O)Cn2cccc2C2=NC(c3ccccc3)CO2)cc1C (configuration not stated)	.	.	2.7	.	.
CC1CCCN(C(=O)CCCn2c(=S)[nH]c3ccccc3c2=O)C1 (configuration not stated)	0.5	53.1*	8.2	51.2*	0.5
C=CCn1c(SCC(=O)NC(=O)NCC(C)C)nnc1C1CCCCC1	1	55.1*	6.2	3.6	0.4
COc1ccc(/C=C2/SC(=O)N(NS(=O)(=O)c3ccccc3)C2=S)cc1OC	0.3	-6.2	5.5	70.5*	1.1
O=C(NNC1=NCCC1)c1cccc(S(=O)(=O)N2CCOCC2)c1	.	.	27.0	.	.
Cc1ccc(NC(=O)c2cc(-c3ccco3)on2)cc1C	1.5	-17.9	14.1	-50.5	1.2
O=C(NC(Cc1c[nH]c2ccccc12)C(=O)NCc1ccc(F)cc1)OCc1ccccc1 (configuration not stated)	.	.	4.1	.	.
COc1ccc(NC(=O)N2CCn3c2nc2ccccc23)cc1	0.3	48.6	5.4	70.8*	0.5
Cc1ccc(-n2c(O)c(/C=N/n3cnnc3)c3ccccc3c2=O)cc1	0.1	7.7	0.3	90.7*	0.9
COc1cccc(/C=N/NC(=O)C(=O)NCc2cccnc2)c1O	.	.	12.1	.	.
COc1ccc(OC)c2[nH]c(=O)c(CCNC(=O)C3CCCCC3)cc12	2.4*	31.0	14.3	-143.6	0.7
CNC(=O)NC(=O)COC(=O)c1ccc(-n2c(C)ccc2C)cc1	.	.	4.9	.	.
CCOc1ccc(C)cc1S(=O)(=O)N1CCCCC1	1.9	65.6*	19.2	-93.6	0.3
COCCOC(=O)C1=C(C)N=C2SCCC(=O)N2C1/C=C/c1ccccc1 (configuration not stated)	0.1	81.1*	34.5	92.9*	0.2
CC(Oc1ccc(Cl)cc1)c1ccnn1S(=O)(=O)c1ccc(Cl)cc1 (configuration not stated)	0.2	30.1	8.1	82.0*	0.7
CC(C)N(Cc1nc(-c2ccccc2)no1)C(=O)Cc1ccccc1	0.3	89.4*	4.8	70.6*	0.1
Cc1ccc(SCc2[nH]nc3c2C2(CCSCC2)C(C#N)=C(N)O3)cc1	0.7	16.6	1.3	32.1	0.8
COc1cccc(C2=CC(c3ccccc3)n3nnnc3N2)c1 (configuration not stated)	0.2	82.2*	17.5	79.4*	0.2
CCOC(=O)C1=C(C)N(C)C(=O)C1CC(=O)O (configuration not stated)	1.1	-10.0	14.9	-11.4	1.1

Compound activity from PubChem.
